Where a structure was tested more than once in an assay, its records may differ in their call. Calls of active or inactive are those of the source. How the source made its calls: active means hit-call score of the fitted dose curve at least 0.9, where 1 is the maximum; inconclusive means response in the unintended direction; inactive means score below 0.9.

This passage reports outcome and AC50 results from PubChem BioAssay (EPA / NIEHS).

In the test the target is Estrogen receptor (Homo sapiens) (UniProt P03372). Put plainly: OT_ER_ERaERa_1440: Odyssey Thera (OT) 24-hour HEK293T Protein-Complementation Assay for Estrogen Receptor-alpha/-alpha Homodimer (AID 2283349).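 Further: hits raise fluorescence above DMSO for agonists and antagonists alike.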 How it is done: OT_ER_ERaERa_1440 is a cell-based assay that uses HEK293T, a human kidney cell line, with measurements taken at 24 hours after chemical dosing in a 384-well plate.OT_ER_ERaERa_1440 is one of one assay component(s) measured or calculated from the OT_ER_ERaERa_1440 assay. It is designed to make measurements of protein fragment complementation, a form of binding reporter, as detected with fluorescence intensity signals by Protein-fragment Complementation technology.Data from the assay component OT_ER_ERaERa_1440 was analyzed into 1 assay endpoint. This assay endpoint, OT_ER_ERaERa_1440, was analyzed in the positive analysis fitting direction relative to DMSO as the negative control and baseline of activity. Using a type of binding reporter, measures of receptor for gain-of-signal activity can be used to understand the binding at the pathway-level as they relate to the gene ESR1. Furthermore, this assay endpoint can be referred to as a primary readout, because the performed assay has only produced 1 assay endpoint. To generalize the intended target to other relatable targets, this assay endpoint is annotated to the nuclear receptor intended target family, where the subfamily is steroidal.
Sequence of Estrogen receptor (Homo sapiens) (P03372 whole entry, looked up, the tested form may be a part): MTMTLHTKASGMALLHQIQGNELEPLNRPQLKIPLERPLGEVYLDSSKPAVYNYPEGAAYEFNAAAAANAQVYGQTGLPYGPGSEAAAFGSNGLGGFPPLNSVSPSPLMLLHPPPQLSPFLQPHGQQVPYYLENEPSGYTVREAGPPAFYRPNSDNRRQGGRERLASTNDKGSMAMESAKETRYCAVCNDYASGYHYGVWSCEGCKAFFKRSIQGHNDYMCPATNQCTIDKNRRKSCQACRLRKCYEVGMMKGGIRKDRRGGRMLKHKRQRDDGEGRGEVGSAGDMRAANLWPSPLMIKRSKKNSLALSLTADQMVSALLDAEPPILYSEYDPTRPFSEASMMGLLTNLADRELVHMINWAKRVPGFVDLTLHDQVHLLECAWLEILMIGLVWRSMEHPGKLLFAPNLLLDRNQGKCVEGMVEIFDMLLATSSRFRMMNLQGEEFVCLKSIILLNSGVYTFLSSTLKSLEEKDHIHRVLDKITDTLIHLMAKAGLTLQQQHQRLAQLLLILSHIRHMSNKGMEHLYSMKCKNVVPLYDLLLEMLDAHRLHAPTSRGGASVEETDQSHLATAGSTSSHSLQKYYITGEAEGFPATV
Protein-fragment complementation assay, or PCA, is a method for the identification and quantification of protein-protein interactions. In the PCA, the proteins of interest ("bait" and "prey") are each covalently linked to fragments of a third protein (e.g. DHFR, which acts as a "reporter"). Interaction between the bait and the prey proteins brings the fragments of the reporter protein in close proximity to allow them to form a functional reporter protein whose activity can be measured. The OT ER alpha / ER alpha assay is a homodimer PCA of the ligand binding domain (amino acids 310-547) of human ER alpha stably expressed in HEK293T cells. […] Fluorescent signal in the basal state of the assay is very low and is primarily punctuate and cytoplasmic. Modulation of this assay is quantified as an increase in mean fluorescence intensity in the nucleus (for agonists) or in the nucleus and cytoplasm (antagonists) relative to vehicle controls, and can be quantified on a high content imaging device or a laser scanning cytometer. The latter instrument is favored for this assay because of the rapid mode of data acquisition, the ability to acquire data from the entire cell population in a well (as opposed to a fraction of the well on the high content devices) and the larger dynamic range typically achieved with this instrument. To assess sensitivity of the ER alpha/ER alpha LBD assay to ligand, cells were treated with the ER agonist 17 beta-estradiol (E2) in 10-point concentration- response format for 24 hours and monitored response on a laser scanning plate cytometer (Acumen eX3; TTP Lab Tech).
In the case of `ClC1=C(Cl)C(Cl)(Cl)C(Cl)=C1Cl`, the result was inactive. Still for that read-out and setting: next, `COCC(C)O` (stereo not given): “inactive”. Same read-out and setting: next, `C=C(C)C(=O)OCCC(F)(F)C(F)(F)C(F)(F)C(F)(F)C(F)(F)C(F)(F)F`: “inactive”. The same measure, in the same setting: next, `Cc1cc(C)c(O)c(C)c1`: “inactive”; `C#C[C@]1(O)CC[C@H]2[C@@H]3CCC4=CC(=O)CC[C@@H]4[C@H]3CC[C@@]21C`: “inactive”.

Regarding `CN1CCN(c2ccccc2/C=C2\SCCN(c3ccc(Cl)c(Cl)c3)C2=O)CC1`, the molecule was classed as inactive. For the molecule `COC(=O)CCCCC(=O)OC`, the result was inactive. The same measure, in the same setting: for `CCCCCCC(=O)O` the value was “inactive”. With `CCCOC(=O)c1ccc(O)cc1`, the AC50 was 31.2 µM (active).

As to `CC(C)(C)c1ccc(O)c(C(C)(C)C)c1`, the molecule was called inactive. On the same count and under the same terms, for `CCCCCCCCCCCCCCCS(=O)(=O)Oc1ccccc1` the value was “inactive”; for `Oc1cc2ccccc2c2ccccc12`, “inactive”; for `CN(C)C=O`, “inactive”. In the case of `Cc1oc(-c2ccccc2)nc1CCOc1ccc(C[C@H](Nc2ccccc2C(=O)c2ccccc2)C(=O)O)cc1`, the outcome was inactive. For the molecule `Cc1ccc(S(=O)(=O)O)c(C)c1`, the outcome was inactive and the concentration at half-maximal activity (AC50) was 56.2 µM (active). In the case of `COCC(C)OCC(C)O` (stereo not given), the molecule was called inactive.

For `CC(=O)CC(C)(C)O`, the result was inactive.

As to `O=C(O)Cc1cc(I)c(Oc2cc(I)c(O)c(I)c2)c(I)c1`, the molecule was classed as inactive. On the same count and under the same terms, for `CCCCCCCCC(=O)O` the value was “inactive”. For the molecule `CC(O)C(=O)O` (stereo not given), the molecule was called inactive.

For `OCCC(F)(F)C(F)(F)C(F)(F)C(F)(F)C(F)(F)C(F)(F)F`, the molecule was classed as inactive.

Turning to `c1ccc2cc3c(ccc4ccccc43)cc2c1`, the outcome was inactive.

`CCN(CC)CCNc1ccc(CNC=O)c2sc3ccc(OC)cc3c(=O)c12`: the molecule was classed as inactive. Same read-out and setting: next, `CC(C)(C)c1cc(C(C)(C)C)c(O)c(C(C)(C)C)c1`: “inactive”. Still for that read-out and setting: next, `COc1ccc([N+](=O)[O-])cc1N`: “inactive”; `CC1=C(/C=C/C(C)=C/C=C/C(C)=C/C(=O)O)C(C)(C)CCC1`: “inactive”.

Consider `Nc1cccc2c(N)cccc12`, for which the AC50 was 11.9 µM (active). For `NC(=O)N1C(=O)C(C(=O)c2cc(Cl)cs2)c2cc(F)c(Cl)cc21` (stereo not given), the molecule was classed as inactive. On the same count and under the same terms, for `CN1CCC[C@H]1c1cccnc1` the value was “inactive”; for `CC(C)CCCCCCOC(=O)CCCCC(=O)OCCCCCCC(C)C`, “inactive”; for `O=[N+]([O-])c1ccc(O)cc1`, “inactive”. On the same count and under the same terms, next, `CCCCCCCCOC(=O)CCCCCCCCC(=O)OCCCCCCCC`: “inactive”; `CCC(C)(C)C1CCC(O)CC1` (stereo not given): “inactive”. In the case of `c1ccc2c(c1)ccc1ccccc12`, the molecule was classed as inactive. The same measure, in the same setting: for `CCCCCCCC(=O)O` the value was “inactive”. The same measure, in the same setting: next, `CCCCOCCO`: “inactive”.

Consider `CCCCC(CC)COC(=O)CCCCC(=O)OCc1ccccc1` (stereo not given), for which the molecule was called inactive. Same read-out and setting: for `c1ccc2c(c1)Cc1ccccc1-2` the value was “inactive”; for `CC(C)(C)c1cccc(C(C)(C)C)c1O`, “inactive”.

For orientation: AC50 means the midpoint of the concentration-response curve, whichever way the signal moves.
